Several values for one entry are separate records, joined by “and”; a condition that tells them apart may be missing. Identical values can stand only once. Inconclusive results are not listed. Where a call stands in place of a potency, no number is given. Activity calls are given as the source filed them. Calls follow the shape of the dose curve; as a rule, active = well fitted cell-killing curve with a large enough effect in the repeat runs; inconclusive = weak or mixed curves, or effect the other way; inactive = flat fitted curve, though single readings scatter.
test: qHTS assay to identify small molecule agonists of the estrogen receptor beta (ER-beta) signaling pathway - cell viability counter screen (AID 1259380); settings: ER-beta-bla HEK293T viability, CellTiter-Glo luminescence, 16 h; series mostly up to 92.4 µM; also: nearly all actives have a fitted effect of over 30% in size
Excerpt: National Center for Advancing Translational Sciences [NCATS]
NIH Chemical Genomics Center [NCGC]
U.S. Environmental Protection Agency [EPA]
National Institutes of Environmental Health Sciences [NIEHS]
National Toxicology Program [NTP]
U.S. Food and Drug Administration [FDA]
Estrogen receptor (ER), a nuclear hormone receptor, plays an important role in development, metabolic homeostasis and reproduction. Two subtypes of ER, ER-alpha and ER-beta, have similar expression patterns with some uniqueness in both types. Endocrine disrupting chemicals (EDCs) and their interactions with steroid hormone receptors like ER causes disruption of normal endocrine function. To identify the compounds that activate ER signaling, an ER beta-UAS-bla GripTite cell line (Life Technologies, Madison, WI, USA) containing a beta-lactamase reporter gene under the control of an UAS response element was used to screen Tox21 10K compound library. The cytotoxicity of the Tox21 compound library against the ER-beta-bla cell line was tested in parallel by measuring the cell viability using CellTiter-Glo assay in the same wells.
Tox21 Assay Protocol Summary:
ER-beta-UAS-bla HEK293T cells were dispensed at 2,000 cells/5 uL of assay medium containing 2% charcoal stripped FBS per well into black wall/clear-bottom 1536-well plates using a Multidrop Combi (ThermoFisher Scientific, Waltham, MA) dispenser. After the assay plates were incubated at a 37C and 5% CO2 for 6 hr, 23 nL of compounds dissolved in DMSO, positive controls or DMSO only was transferred to the assay plate by a Pintool station (Kalypsys, San Diego, CA). The plates were incubated at 37C and 5% CO2 for 16 hr. Then 1 uL of LiveBLAzerTM B/G FRET substrate was added using a BioRAPTR FRD (Flying Reagent Dispenser, Aurora Discovery, San Diego, CA) and then the plates were incubated at room temperature for 2 hours, and fluorescence intensity was measured by an Envision plate reader (PerkinElmer, Shelton, CT). For cell viability readout that measures cytotoxicity, 4 uL/well of CellTiter-Glo reagent was added into the assay plates using a FRD. After 30 min incubation at room temperature, the luminescence intensity in the plates was measured using a ViewLux (PerkinElmer) plate reader.
Potency is read from the fitted curve at half-maximal effect.

SMILES	Potency	activity change, negative = cytotoxicity
CCCCCC(C)=O	inactive	–
COc1c2ccoc2cc2oc(=O)ccc12	inactive	–
O=C1CCCCCCCCCCC1	inactive	–
Cc1ccncc1	inactive	–
CC[N+](CC)(CC(=O)Nc1c(C)cccc1C)Cc1ccccc1	inactive	–
CCc1cccc(O)c1	inactive	–
CC(CN1c2ccccc2Sc2ccccc21)N(C)C (stereo not given)	49.1 µM (active) and 24.3 µM (active) and 23.7 µM (active)	–
CC(=O)c1nccs1	inactive	–
OCC(O)CS (stereo not given)	inactive	–
COCN(COC)c1nc(N(COC)COC)nc(N(COC)COC)n1	inactive	–
Cc1ccc(C)c(S(=O)(=O)O)c1	inactive	–
Cc1cccc(C)c1[N+](=O)[O-]	inactive	–
CCOC(=O)CC(=O)OCC	inactive	–
CCCCCNCCCCC	inactive	–
Cc1cc(C)c(O)c(C)c1	inactive	–
C=CC(=O)NCOCCCC	inactive	–
CCCCCCCCO	inactive	–
CC(COCC(C)OC(=O)c1ccccc1)OC(=O)c1ccccc1 (stereo not given)	inactive	–
C=C(C)CC(C)(C)C	inactive	–
O=C(c1ccccc1)c1ccc(O)c(O)c1O	inactive	–

SMILES	Potency	activity change, negative = cytotoxicity
CC1(C)C(=O)N(Cl)C(=O)N1Cl	inactive	–
Cc1ccccc1Cl	inactive	–
O=[N+]([O-])c1cc(C(F)(F)F)ccc1Cl	inactive	–
CN1Cc2c(N)cccc2C(c2ccccc2)C1 (stereo not given)	inactive	–
C=C(CC(=O)O)C(=O)O	inactive	–
Cc1cc(CC(=O)O)n(C)c1C(=O)c1ccc(Cl)cc1	inactive	–
CN1CCCC1=O	inactive	–
OCC(CO)(CO)CO	inactive	–
OC1CCCCC1	inactive	–
CC(C)(C)NC[C@H](O)COc1nsnc1N1CCOCC1	inactive	–
CC1=CC(=O)CC(C)(C)C1	6.29 µM (active)	–
CC(C)=CCC/C(C)=C/C=O	inactive	–
CCCCCCCC(=O)O	inactive	–
CCCCCCCCCCCC(=O)N(C)CC(=O)O	–	-3.5% [at 8.39 µM] (inactive)
COC(=O)CCCCC(=O)OC	inactive	–
COC(=O)/C=C\C(=O)OC	inactive	–
CC(C=O)Cc1ccc(C(C)(C)C)cc1 (stereo not given)	inactive	–
O=c1n(CCCN2CCN(c3cccc(Cl)c3)CC2)nc2ccccn12	24.3 µM (active)	–
OCc1ccc(Cl)cc1Cl	inactive	–
COc1c(Cl)ccc(Cl)c1C(=O)O	inactive	–
